# “And” between values parts separate entries of the source, which are not always exact repeats. Identical values can stand only once. Inconclusive results are not listed. Where a call stands in place of a potency, no number is given. The source made the active and inactive calls. The call rests on the fitted dose curve; in most records, active means well fitted cell-killing curve with a large enough effect; inconclusive means small, poorly fitted or top-dose-only effect; inactive means flat fitted curve, though single readings scatter.
# Assay: Cellular viability qHTS for adrenocortical cancer (ACC) cell line NCI-H295R (AID 1963990); further: nearly all actives have a fitted effect of over 60% in size
# Conditions: CellTiter-Glo ATP luminescence, 48 h; series mostly up to 46.1 µM
# Source text: PI: Naris Nilubol, MD Surgical Oncology Program, National Cancer Institute (NCI) National Institute of Health (NIH), Bethesda, Maryland Adrenocortical cancer (ACC) is a rare malignancy with poor survival outcomes and few treatment options. Currently, mitotane is the only FDA-approved therapy for ACC. Although adjuvant radiation therapy is rarely utilized, it has the potential to improve survival in select cases. Through a quantitative high-throughput drug screen (qHTS), we identified auranofin (AF), a thioredoxin reductase (TXNRD) inhibitor, as a promising candidate drug. This study aims to evaluate whether AF can enhance the efficacy of radiation therapy in the treatment of ACC. Two human ACC cell lines, SW-13 and NCI-H295R, were screened using the National Center for Advancing Translational Sciences (NCATS) Pharmaceutical Collection (NPC) and the Mechanism Interrogation PlatE (MIPE) library (~4,991 compounds). CellTiter-Glo (Cat # G7570, Promega, Madison, WI) was utilized to measure cell viability. Described herein are the results of the corresponding viability assay.
# PROTOCOL TABLE (as described by Inglese J, Shamu CE and Guy RK. 2007) SEQUENCE No. (e.g., 1, 2, 3, etc.); […] (e.g., Cells, Incubation, Reagent, etc.); VALUE; DESCRIPTION. 1; Cells; 5 uL; white, solid-bottom, 1536-well tissue-culture treated plates. 2; Time; overnight culture at 37C with 5% CO2. 3; Compounds and control; 23 nL; Kalypsis pin tool (Wako USA) equipped with a 1536-well pin head to transfer to the assay plates. 4; Time; 48 hours; 37C with 5% CO2. 5; Reagent; 4 uL; CellTiter-Glo luminescent substrate mix. 6; Time; 20 min at room temperature. 7; Detection; Luminescence; ViewLux plate reader NOTES (numbers refer to Sequence numbers above) 1. NCI-H295R cells were harvested from a T175 flask and resuspended in ITS-supplemented DMEM serum-free medium at a concentration of 300 000 cells/mL. Then 5 uL of resuspended cells were dispensed into each well of white, solid-bottom, 1536-well tissue-culture-treated plates using a multidrop combi dispenser. The plates were covered with stainless steel gasket lids. 2-3. The plates were cultured overnight at 37C with 5% CO2. Twenty-three nL of compounds (eight selected concentrations from the NPC / MIPE) or positive control (10 mM stock of bortezomib) in DMSO was transferred to each well of the assay plate using a pin tool (Kalypsys, San Diego, CA, USA). The final concentration of the compounds in the 5 uL assay volume ranged from 0.5 nM to 46 uM. 4-6. After 48 hours of incubation at 37C and 5% CO2, 4 uL of CellTilter-Glo luminescent substrate mix (Promega, Madison, WI, USA) was added to each well. Then the plates were incubated for 20 minutes at room temperature. 7. After incubation, luminescence was measured using a ViewLux plate reader (PerkinElmer, Waltham, MA, USA) with a clear filter was used to measure the number of metabolically competent cells. To determine compound activity in the qHTS assay, the titration-response data for each sample was plotted and modeled by a four-parameter logistic fit yielding IC50 and efficacy (maximal response) values. Raw plate reads for each titration point were normalized relative to positive control ([…], 100% inhibition) and DMSO-only wells (basal, 0%). REFERENCES: Inglese J, Shamu CE and Guy RK, Reporting data from high throughput screening of small molecule libraries, Nature Chemical Biology, 2007, 3(8): 438-441. doi.org/10.1038/nchembio0807-438.
row,Compound,Potency
1,Nc1c2ccccc2nc2ccccc12,7.31 µM (active)
2,COc1cc2c(NC3CCN(CC4CCCCC4)CC3)nc(N3CCCN(C(C)C)CC3)nc2cc1OCCCN1CCCCC1,22.4 µM (active)
3,O=C(O)/C(S)=C/c1ccc(I)cc1,inactive
4,O=C(c1ccc(OCCN2CCCCC2)cc1)c1c(-c2ccc(O)cc2)sc2cc(O)ccc12,9.2 µM (active) and 31.6 µM (active)
5,CCS(=O)(=O)N1CCC(C(C)n2c(C)c(C(=O)NCc3c(OC)cc(C)[nH]c3=O)c3ccccc32)CC1 (stereo not given),inactive
6,COc1nc(N)nc2c1ncn2C1OC(CO)C(O)C1O (stereo not given),inactive
7,C[C@@H](CN1CC(=O)NC(=O)C1)N1CC(=O)NC(=O)C1,inactive
8,CN(C)c1ccc(C(=C2C=CC(=[N+](C)C)C=C2)c2ccc(N(C)C)cc2)cc1,920 nM (active) and 2.82 µM (active)
9,N[C@@H](CCC(=O)O)C(=O)N[C@@H](Cc1c[nH]c2ccccc12)C(=O)O,inactive
10,Nc1ncnc(Nc2ccccc2)n1,inactive
11,Cc1cc(C)c(S(=O)(=O)N(CCc2cccc(Br)c2)Cc2ccc(-c3cccc(S(C)(=O)=O)c3)cc2)c(C)c1,inactive
12,Nc1nnnn1-c1ccccc1,inactive
13,OCc1c[nH]c2ccccc12,22.4 µM (active)
14,CC(C)C[C@@H](C(=O)N[C@H](C(=O)OC1CCCC1)c1ccccc1)[C@H](O)C(=O)NO,25.1 µM (active)
15,CN(C)C(=O)Oc1ccc[n+](C)c1,inactive
16,C[C@@H](Nc1ncnc2[nH]c(-c3ccc(O)cc3)cc12)c1ccccc1,11.2 µM (active)
17,O=C(O)CCCCCC(=O)NN=C1CCCC1,inactive
18,CCCCCCCCCCC[C@@H](C[C@@H]1OC(=O)[C@H]1CCCCCC)OC(=O)[C@H](CC(C)C)NC=O,inactive
19,CCN(CC)CCNC(=O)c1cc(Cl)c(N)cc1OC,inactive
20,C[C@H]1c2cccc(O)c2C(O)=C2C(=O)[C@]3(O)C(O)=C(C(N)=O)C(=O)[C@@H](N(C)C)[C@@H]3[C@@H](O)[C@@H]21,inactive

row,Compound,Potency
1,O=C([C@@H](Cc1cccc(C(F)(F)F)c1)NS(=O)(=O)c1cc(F)c2c(c1)CCNC2)N1CCCC1,inactive
2,Nc1nccn2c(C3CCC(C(=O)O)CC3)nc(-c3cc4cccc(Cl)c4[nH]3)c12 (stereo not given),12.6 µM (active)
3,Oc1cc(O)c2c(c1)O[C@H](c1ccc(O)c(O)c1)[C@H](O)C2,inactive
4,CN1CCC(=C2c3ccccc3Sc3ccccc32)CC1,8.2 µM (active)
5,CC(C)n1cc(-c2ccc3c(c2)N(C)CC3)c2c(NS(=O)(=O)c3ccn(C)n3)ccnc21,inactive
6,N#CN1CCC[C@@H](n2nc(-c3ccc(Oc4ccc(F)cc4F)cc3)c(C(N)=O)c2N)C1,inactive
7,COc1cc(C(=O)NC(N)=Nc2ccc(C)c(NC(=O)c3ccc(-c4ccccc4)cc3)c2)cc(OC)c1OC,10 µM (active)
8,CCNCCS(=O)(=O)NC[C@@]1(c2ccccc2)SC(NC(=O)C(C)(C)C)=NN1C(=O)C(C)(C)C,0.316 µM (active)
9,Cc1ccc(NC(=O)NCc2ccc3c(c2)CN(C2CCC(=O)NC2=O)C3=O)cc1Cl (stereo not given),0.0251 µM (active)
10,C=C1C(=O)OC(CCCCCCCC)C1C(=O)O (stereo not given),inactive
11,Cc1cc(O)c(-c2ccc([C@@H](C)CN(C)C)cc2)c2c1[nH]c(=O)c1sccc12,0.251 µM (active)
12,COC(=O)C1=C(C)NC(COC(N)=O)=C(C(=O)OC(C)C)C1c1cccc(Cl)c1Cl (stereo not given),20.6 µM (active)
13,C[C@@H](C(=O)Nc1ccc(Cl)cc1)C1CCC(c2ccnc3ccc(F)cc23)CC1 (stereo not given in full),25.1 µM (active)
14,FC(F)(F)c1ccc(Nc2nc3ccc(Oc4ccnc(-c5ncc(C(F)(F)F)[nH]5)c4)cc3[nH]2)cc1,11.2 µM (active)
15,CC(=O)CCC(=O)O,inactive
16,CC(C)(NS(=O)(=O)c1ccc2c(Cl)cnc(N=C(N)N)c2c1)C(=O)O,inactive
17,CC(C)n1cnc2c(NCCc3ccc(O)cc3)nc(-c3csc4ccccc34)nc21,inactive
18,CN1C(=O)CC(c2ccccc2)C1=O (stereo not given),inactive
19,NC(=O)c1cccc2[nH]c(-c3ccc([C@H]4CCCN4)cc3F)nc12,8.91 µM (active)
20,CC(=O)N(CC(=O)N(C)C)c1ccccc1,inactive
